The sample as a whole holds a higher share of hits than the screen did.
mcGAS RapidFire: inhibitors of Mus musculus cyclic GMP-AMP synthase, initial high-throughput assay, cell-free, RapidFire MS; 130,000 compounds, 0.18% hits; inhibition, % at 12.5 µM; recombinant mouse cGAS, cGAMP by RapidFire MS; AID 1259397, 2018;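 active = inhibition of cGAS enzyme activity at or above 60%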;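 note: enzyme stimulated by 45 bp dsDNA with ATP and GTP substrates; cGAMP share of summed cGAMP plus half ATP and half GTP signals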
Target sequence (Q8C6L5 whole entry, looked up): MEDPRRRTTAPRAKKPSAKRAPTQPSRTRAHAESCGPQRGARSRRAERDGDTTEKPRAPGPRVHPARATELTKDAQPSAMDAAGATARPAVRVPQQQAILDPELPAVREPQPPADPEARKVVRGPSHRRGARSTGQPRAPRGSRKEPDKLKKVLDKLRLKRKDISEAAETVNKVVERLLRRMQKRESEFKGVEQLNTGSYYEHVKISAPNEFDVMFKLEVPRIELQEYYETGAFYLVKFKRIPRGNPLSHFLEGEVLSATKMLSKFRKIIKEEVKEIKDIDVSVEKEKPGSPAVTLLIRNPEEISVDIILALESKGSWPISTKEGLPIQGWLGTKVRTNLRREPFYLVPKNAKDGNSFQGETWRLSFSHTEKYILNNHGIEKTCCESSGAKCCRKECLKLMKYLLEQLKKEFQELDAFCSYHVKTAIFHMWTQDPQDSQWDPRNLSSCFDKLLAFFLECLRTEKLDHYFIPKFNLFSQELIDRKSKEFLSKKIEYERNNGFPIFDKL
* hit, by the source's call; ! = a repeat was not active.

For CCn1c(O)c(C2=c3ccccc3=NC2=O)sc1=S the results were mcGAS RapidFire 7.3.
O=C1N=c2ccccc2=C1c1sc(=S)n(-c2ccc(O)cc2)c1O was read as mcGAS RapidFire 2.4.
`CC(=O)N1CCC(C(=O)NCC(C)Oc2cccnc2)CC1` (centres undefined) gave mcGAS RapidFire -4.9.
For O=C1NC2(CCOc3ccccc32)C(=O)N1Cc1coc(-c2cccs2)n1 (centres undefined) the results were mcGAS RapidFire 94.7*.
For Cc1ccccc1CN1C(=O)C(C)Sc2ccc(-c3ccco3)cc21 (centres undefined) the results were mcGAS RapidFire 45.9.
`COc1ccc(/C=C2N=C(/C=C/c3cccc(Cl)c3Cl)OC\2=O)cc1` gave mcGAS RapidFire -0.4.
Screening CN(CCNC(=O)c1ccn(-c2ccccc2Cl)n1)C1CC1 returned mcGAS RapidFire 2.1.
Screening O=C(c1c[nH]c(=O)c(Cl)c1)N1CCOC(COc2cccc(C(F)(F)F)c2)C1 (centres undefined) returned mcGAS RapidFire -5.9.
For CCC(=O)O[C@H]1[C@H](O[C@@H]2[C@@H](C)[C@H](O[C@H]3C[C@@](C)(OC)[C@@H](O)[C@H](C)O3)[C@@H](C)C(=O)O[C@H](CC)[C@@](C)(O)[C@H](O)[C@@H](C)C(=O)[C@H](C)C[C@@]2(C)O)O[C@H](C)C[C@@H]1N(C)C the results were mcGAS RapidFire -0.2.
Screening Cc1cc2nc3c(=O)[nH]c(=O)nc-3n(C)c2cc1C=O returned mcGAS RapidFire 91.1*.
For O=C(Nc1c(C(=O)c2ccc3c(c2)OCO3)oc2ccccc12)c1cccc([N+](=O)[O-])c1 the results were mcGAS RapidFire -5.6.
For CNc1snc(C)c1C(=O)N1CCN(c2ccc(C(F)(F)F)cn2)CC1 the results were mcGAS RapidFire -1.4.
Screening CC1CN(Cc2nc(N)c3c4c(sc3n2)CCCC4)CC(C)O1 (centres undefined) returned mcGAS RapidFire -6.1.
Screening CNCc1cc(-c2ccc(-c3ccn[nH]3)cc2)ccc1OC returned mcGAS RapidFire -8.3.
O=C(Nc1nnc(C2CC2)s1)c1cccs1 was read as mcGAS RapidFire -18.1.
OC(C#Cc1ccccc1)c1ncc(-c2ccccc2)[nH]1 (centres undefined) was read as mcGAS RapidFire 34.9.
Screening COc1cc2c(c(OC)c1)C(c1c(C)nn(C(C)(C)C)c1C)CC(=O)N2 (centres undefined) returned mcGAS RapidFire -4.7.
Screening CCOC(=O)N1CCN(C2CCCN(C(=O)CCc3c(C)noc3C)C2)CC1 (centres undefined) returned mcGAS RapidFire 3.9.
Cc1cc(N2C(=O)c3oc4ccccc4c(=O)c3C2c2cccc(F)c2)no1 (centres undefined) was read as mcGAS RapidFire 84.3*.
Screening CSc1nc2c(c(=O)n(C)c(=O)n2C)n1Cc1ccccc1Cl returned mcGAS RapidFire -5.9.
Screening N#Cc1cccnc1N1CCN(CC(=O)Nc2ccccc2Cl)CC1 returned mcGAS RapidFire 1.5.
Screening CN(C)P(Cc1ccccc1)(Cc1ccccc1)=Nc1ccccc1 returned mcGAS RapidFire -5.1.
`NC(=O)c1c(NC(=O)CN2CCOCC2)sc2c1CCC2` gave mcGAS RapidFire -7.9.
`S=c1nccc(-c2ccccc2)[nH]1` gave mcGAS RapidFire 74.4*.
`Cc1cc(C(=O)NCc2cc(F)cc(F)c2)c(C)o1` gave mcGAS RapidFire -22.6.
For Cc1ccc2c(c1)c(CNC(=O)C1CNCC(=O)N1)nn2C (centres undefined) the results were mcGAS RapidFire 63.7*.
Screening COC(=O)c1cc(CNC(=O)CCn2cncn2)ccc1OC returned mcGAS RapidFire -12.7.
Screening O=c1cc(-c2cc(O)c(O)c(O)c2)oc2cc(O)cc(O)c12 returned mcGAS RapidFire 3.4.
For COC(=O)C1=C(C)NC(C)=C(C(=O)OC)C1c1ccccc1[N+](=O)[O-] the results were mcGAS RapidFire 73.2*!.
Screening CCOc1ccc(N2CCn3c2nc2c3c(=O)n(CC)c(=O)n2C)cc1 returned mcGAS RapidFire -2.0.
Screening Cc1cc2nc(-c3ccccc3)c(=O)n(C)c2cc1C returned mcGAS RapidFire 2.2.
CCCC(=O)NNC(=O)c1ccc(NS(=O)(=O)c2ccc(Br)cc2)cc1 was read as mcGAS RapidFire -1.8.
COc1ccc(NC(=O)c2cn(C)c3c(=O)n(-c4ccccc4)c(=O)[nH]c23)cc1OC was read as mcGAS RapidFire -22.6.
O=C1NC2(CCOc3ccccc32)C(=O)N1CCN1C(=O)c2ccccc2C1=O (centres undefined) was read as mcGAS RapidFire -9.7.
`N=C1/C(=C/c2cccs2)C(=O)N=C2SC(Cc3ccccc3)=NN12` gave mcGAS RapidFire -10.8.
`O=C(CSC1=NCCS1)NC12CC3CC(CC(C3)C1)C2` gave mcGAS RapidFire 2.0.
Screening CC(C)c1cc(C2CCN(C(=O)C3=NN(C)C(=O)CC3)CC2)[nH]n1 returned mcGAS RapidFire 77.9*.
`Cc1ccccc1CN1C(=O)C(C)Sc2ccccc21` (centres undefined) gave mcGAS RapidFire 24.4.
`COc1ccc(CNc2ccccc2-n2cccn2)cc1C` gave mcGAS RapidFire -0.9.
For CCN(CC)C(=S)SSC(=S)N(CC)CC the results were mcGAS RapidFire 75.6*!.
For O=C1OC(/C=C/c2cccc(Cl)c2Cl)=NC/1=C/c1ccccc1[N+](=O)[O-] the results were mcGAS RapidFire -14.0.
`CC(C)=CC(=O)N1CCC(c2cc(C(C)C)n[nH]2)CC1` gave mcGAS RapidFire -10.6.
Screening CCC1=NN2C(=N)/C(=C/c3cccs3)C(=O)N=C2S1 returned mcGAS RapidFire 97.0*.
`CC(O)CN(C(=O)NC(C)C)C(C)C` (centres undefined) gave mcGAS RapidFire -4.7.
Screening COc1cccc(NC(=O)CCC2CCN(Cc3ccc(F)c(OC)c3)CC2)c1 returned mcGAS RapidFire 2.4.
For CC(C)C(Cn1ccnc1)NC(=O)c1ccc(-n2cnnc2)cc1 (centres undefined) the results were mcGAS RapidFire -6.4.
`O=C1OCCN1c1cccc(CNS(=O)(=O)c2cc(Cl)ccc2Cl)c1` gave mcGAS RapidFire -4.2.
Screening O=C(O)CN1C(=O)/C(=C2/C(=O)N(CC(=O)O)c3ccccc32)SC1=S returned mcGAS RapidFire 3.9.
For CC1NCCN(c2ccccc2-c2ccccc2)C1=O (centres undefined) the results were mcGAS RapidFire -8.4.
For CN(Cc1cnc2ccccc2n1)c1nccc(CCC(F)(F)F)n1 the results were mcGAS RapidFire -7.0.
For COc1ncccc1NC(=O)NC1(c2ccc(Cl)cc2)CCC1 the results were mcGAS RapidFire -5.7.
For c1ccc(-n2cc(CNCC3COc4ccccc4O3)cn2)cc1 (centres undefined) the results were mcGAS RapidFire -1.2.
Screening Cn1ccnc1CN1CCCC(CCNS(C)(=O)=O)C1 (centres undefined) returned mcGAS RapidFire -4.3.
O=C1c2ccccc2C(=O)c2c1ccc(O)c2O was read as mcGAS RapidFire 84.5*.
For C=c1occc1=C1NN=C(SCC(=O)NC2CC2)O1 the results were mcGAS RapidFire -11.9.
Screening Nc1nnc(Sc2ncc([N+](=O)[O-])s2)s1 returned mcGAS RapidFire 67.2*.
`Cc1ccccc1CN1CCN(Cc2ccc(C(N)=O)cc2)CC1` gave mcGAS RapidFire -10.3.

High-throughput results deposited in PubChem BioAssay by Fisher Drug Discovery Resource Center.
